Gli-Sufu antag – Gli-Sufu pathway antagonists, primary screen, luciferase luminescence, Sufu-KO-LIGHT cells, uHTS; Sufu-KO-LIGHT fibroblasts, Gli luciferase reporter luminescence; 0.74% of 340,000 active; inhibition, % at 5 µM;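 active = inhibition above about 55%, limit read from the data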;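 also: 0% = DMSO-treated cells and 100% = wells with medium but no cells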
NR5A2 inv ag – LRH-1 (NR5A2) inverse agonists, primary screen, cell-based, luminescence, HEK293T, StAR-luciferase reporter; Nuclear receptor subfamily 5 group A member 2 (Homo sapiens), O00482; LRH-1 transfected, 24 h; inhibition, % at 3.6 µM; 0.13% of 360,000 active;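 active = inhibition above the mean inhibition of all tested compounds plus 3 SD, cut at about 73% in these data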;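 also: 0% = DMSO wells and 100% = reporter-only cells lacking LRH-1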
SRC1 inh – SRC1 coactivator transcriptional activity inhibitors, primary screen, cell-based, luminescence; Nuclear receptor coactivator 1 (Homo sapiens), Q15788; HEK293 GAL4-SRC1 luciferase reporter; inhibition, % at 3.6 µM; 0.12% of 360,000 active;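 active = inhibition above the campaign mean plus 3 SD, with each screening campaign given its own cutoff, cut at about 60% in these data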;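 also: 0% = DMSO treated cells and 100% = gossypol at 36 µM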
NCOA3 inh – SRC3 coactivator transcriptional activity inhibitors, primary screen, cell-based, luminescence; inhibition, % at 3.6 µM; 0.17% of 360,000 active; HEK293 GAL4-SRC3 luciferase reporter; AID 588352, 2011;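 active = inhibition above a per-campaign cutoff, the mean of all compounds plus 3 SD, cut at about 60% in these data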;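 also: 0% = DMSO-treated cells and 100% = gossypol-treated cells at 36 µM; higher means less SRC3-driven luciferase light from the GAL4 reporter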
NR2F2 inh – NR2F2 transcriptional activity inhibitors, primary screen, cell-based, luciferase reporter, HEK293T, luminescence. HEK293T NGFI-A luciferase reporter. inhibition, % at 8.6 µM. 0.7% of 370,000 active. AID 686940, 2013;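 active = inhibition above a per-plate cutoff, mean inhibition of test wells between control levels plus 3 SD, cut at about 38% in these data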;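 also: cells cotransfected with COUP-TFII expression vector driving the NGFI-A reporter; 0% = median of COUP-TF2 test wells and 100% = reporter-only cells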
SRC2 inh – inhibition of GAL4-SRC2 driven luciferase reporter, primary screen, SRC2 inhibitor project, cell-based, luminescence; HEK293 GAL4-SRC2 luciferase reporter; inhibition, % at 9 µM; 0.17% of 370,000 active; Nuclear receptor coactivator 2 (Homo sapiens), Q15596;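 active = inhibition above the mean inhibition of all tested compounds plus 3 SD, set per campaign, cut at about 52% in these data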;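 also: 0% = DMSO treated cells and 100% = cells given Gossypol at 36 µM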
Gli-Sufu confirm – Gli-SUFU pathway antagonists, confirmation, single concentration, luciferase luminescence, Sufu-KO-LIGHT cells | shares compounds with Gli-Sufu antag | Gli luciferase reporter | inhibition, % at 5 µM | 40% of 2,500 active | AID 602428, 2012;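 active = mean inhibition at 5 µM reaching about 45%, limit read from the data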;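 also: plate controls were DMSO-treated cells for no effect and wells lacking cells for full effect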
SufuKO cytotox – cytotoxicity in Sufu-KO-LIGHT cells, confirmation, cytotoxicity control for Gli-SUFU antagonist project, cell-based, ATP luminescence, single concentration; 32% of 2,500 active; shares compounds with Gli-Sufu antag; cytotoxicity, % at 5 µM;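 active = mean cytotoxicity at 5 µM above about 25%, limit read from the data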;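 also: cells exposed to compound overnight for roughly 16 to 18 hours; plate controls were DMSO wells with cells for no effect and medium without cells for full effect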
Wnt3a counter – Wnt3a reporter signal inhibition, confirmation, counter-screen for Gli-SUFU antagonist project, Wnt-LIGHT cells, luminescence, single concentration. shares compounds with Gli-Sufu antag. Wnt3a-driven luciferase reporter. inhibition, % at 6.25 µM. 20% of 2,500 active;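 active = mean inhibition above about 25%, limit read from the data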
* = called active by the depositor; · = no result given. A selection: hits, their analogues and other compounds. The true share with any hit is near 1.3%.

SMILES | Gli-Sufu antag | NR5A2 inv ag | SRC1 inh | NCOA3 inh | NR2F2 inh | SRC2 inh | Gli-Sufu confirm | SufuKO cytotox | Wnt3a counter
COC1C(CO)OC(n2c3c(Cl)cccc3c3c4c(c5c6cccc(Cl)c6[nH]c5c32)C(=O)NC4=O)C(O)C1O (stereo not drawn) | 62* | 29 | 70* | 64* | 3 | -23 | 37 | 26* | 30*
CC12CCCCN1CCCc1c2[nH]c2ccccc12 (stereo not drawn) | 58* | 13 | 15 | -10 | -63 | 2 | 33 | 50* | -11
CN1CCC(=C2c3ccccc3CC(=O)c3sccc32)CC1 | 10 | -15 | 6 | 2 | 10 | 8 | 24 | 5 | 7
O=C1CC(O)C(Cc2ccccc2)N1 (stereo not drawn) | · | · | · | · | -23 | 21 | · | · | ·
O=S(=O)(c1ccc(-c2csc(Nc3ccc(Br)cc3)n2)cc1)N1CCCC1 | 24 | 35 | 21 | 23 | 9 | -18 | · | · | ·
O=[N+]([O-])c1cc(/C=N/N/C(=N/c2ccccn2)c2ccccn2)ccc1O | 79* | -77 | -60 | -29 | -20 | -62 | 24 | 27* | -37
CN1/C(=C\C(=O)CN2C(=O)NC3(CCCCCC3)C2=O)C(C)(C)c2ccccc21 | 70* | 16 | -13 | 7 | -12 | 6 | 41 | 52* | -31
Cc1ccc(-c2noc(C3CCCN(C(=O)c4ccc(C(C)(C)C)cc4)C3)n2)o1 (stereo not drawn) | 50 | 11 | -5 | -24 | 13 | 5 | 34 | 1 | -69
Cc1ccccc1-c1ccc2c(c1)[C@@H]1C[C@H](N(C)S(=O)(=O)c3ccc(Cl)cc3)[C@H]([C@H](C)O)CN1CC2 | · | · | · | · | 4 | 10 | · | · | ·
COC(=O)C1=C(C)N(Cc2cccc(C(F)(F)F)c2)C(=NCc2ccccc2C(F)(F)F)NC1c1cccc(F)c1 (stereo not drawn) | · | · | · | · | 3 | -11 | · | · | ·
Cc1ccccc1OCc1nc2ccccc2c(=O)n1/N=C/c1ccco1 | 93* | -30 | -21 | -2 | -16 | -29 | 12 | 26* | -45
Cc1cc(NC(=O)COc2ccccc2C)ccc1NC(=O)c1cccs1 | 51 | 12 | 10 | -2 | 1 | 4 | 12 | 0 | -48
CCN1CCN(C(=O)CN(CC)S(=O)(=O)c2ccc3ccccc3c2)CC1 | 9 | -3 | 4 | 2 | 0 | -30 | · | · | ·
O=C(O)c1ccc(NC(=O)c2cccc(C(=O)Nc3ccc(C(=O)O)cc3)n2)cc1 | 66* | -3 | -19 | -1 | 14 | 0 | 16 | 13 | 9
Cc1nc2ccccc2c2oc(C(=O)NCC3COc4ccccc4O3)cc12 (stereo not drawn) | 20 | 33 | -5 | 15 | 31 | 31 | · | · | ·
O=S(=O)(CS(=O)(=O)c1ccc(Br)cc1)c1ccc(Br)cc1 | · | · | · | · | 0 | 13 | · | · | ·
COc1ccc(NC(=S)Nc2ccc(Oc3ccccc3)cc2)cc1 | 77* | 16 | -2 | 12 | 5 | 29 | 38 | 22 | 0
CC12C=CC(C)(C3C(=O)NC(=O)C31)C1C3C(=O)NC(=O)C3C12 (stereo not drawn) | · | · | · | · | 6 | -18 | · | · | ·
CCOc1ccc(NS(=O)(=O)c2ccc3c(c2)N(C(C)=O)CC3)cc1 | 19 | -16 | -10 | 12 | 2 | -5 | · | · | ·
CCC(=O)N(C1=C(NC(C)C)C(=O)c2ccccc2C1=O)C(C)C | 8 | 12 | 8 | 4 | 3 | -7 | · | · | ·
COc1ccc2cc(C(=O)N3CCN(c4ccccc4OC)CC3)[nH]c2c1 | 57* | -3 | 11 | -8 | 14 | -1 | 31 | 3 | -4
O=C(Nc1ccn(CCCNCc2cccc3ccccc23)c(=O)n1)OCc1ccccc1 | · | -8 | -7 | -6 | 6 | -8 | · | · | ·
Cc1cc(C(=O)NC2CCCN(Cc3ccc(Cl)cc3)C2)n(C)n1 (stereo not drawn) | 57* | 26 | -5 | 24 | 23 | -8 | 19 | 20 | -3
O=C(O)c1ccc(NC2=C/C(=N/S(=O)(=O)c3cccs3)c3ccccc3C2=O)cc1 | · | 22 | 4 | 7 | 0 | -9 | · | · | ·
COc1ccc(/C=C2\NC(=O)C(C=NCc3ccccc3)=C2O)cc1 | -11 | -8 | -40 | -18 | -3 | -26 | · | · | ·
SMILES | Gli-Sufu antag | NR5A2 inv ag | SRC1 inh | NCOA3 inh | NR2F2 inh | SRC2 inh | Gli-Sufu confirm | SufuKO cytotox | Wnt3a counter
O=C(N[C@@H]1C/C=C\C[C@@H](CC(=O)N(CCO)Cc2ccccc2)C(=O)N[C@@H](c2ccccc2)COC1=O)OCC1c2ccccc2-c2ccccc21 | 56* | 9 | -6 | 6 | -8 | -15 | 56* | 18 | -68
CC(C)n1cc(CN2CCCC(CNS(=O)(=O)c3cccc4cccnc34)C2)cn1 (stereo not drawn) | 14 | 17 | -15 | 5 | 0 | -13 | · | · | ·
COc1ccc(NC(=O)c2cc(-c3ccccc3Cl)on2)cc1OC | -13 | -10 | -21 | -28 | 0 | -14 | · | · | ·
CCOc1ccccc1N1CCN(C(=O)CNC(=O)c2ccc(OC)c(OC)c2)CC1 | 71* | -2 | 10 | 3 | 20 | 0 | 10 | 9 | -27
COc1cc(CNC(=O)c2ccccc2NC(=O)C2=C(C)OCCS2)cc(OC)c1OC | 91* | 0 | 7 | 1 | 9 | 9 | 17 | 0 | -19
COc1ccc(C(CNC(=O)CCNC(=O)c2ccc(Br)cc2)N2CCOCC2)cc1 (stereo not drawn) | -10 | 3 | -1 | 10 | 1 | 10 | · | · | ·
COc1ccc(NC(=O)c2c(Nc3ccccc3)sc(C(=O)c3ccc(F)cc3)c2N)cc1 | 75* | 10 | 14 | -2 | 3 | 5 | 85* | 35* | 81*
NC(=O)COc1ncnc2scc(-c3ccc(F)cc3)c12 | 54 | -11 | 4 | -5 | 5 | -13 | 14 | 12 | -7
CC1(C)CC(N2CCN(c3ccccc3)CC2)=CC(=[N+]2CCCC2)C1 | 83* | 62 | 29 | 57 | 33 | 17 | 86* | 35* | 38*
Cc1ccc(NC(=S)Nc2ccc(S(=O)(=O)N3CCOCC3)cc2)cc1S(=O)(=O)N1CCOCC1 | 55 | 4 | 2 | -1 | 4 | -28 | 9 | 8 | -21
Cc1cccc(C)c1NC(=O)C(CCc1ccccc1)N1CCN(CCN(C)C)CC1 (stereo not drawn) | · | · | · | · | -4 | 3 | · | · | ·
Cc1cc(=O)c2ccccc2n1CC(=O)NCc1ccccc1 | 12 | 11 | -1 | 21 | 6 | 5 | · | · | ·
CC(OC(=O)c1snc(C(=O)NC2CCCCC2)c1N)C(=O)NC(C)(C)C (stereo not drawn) | 4 | 22 | 2 | 2 | 3 | 20 | · | · | ·

Source: PubChem (several laboratories)
